Data reported in PubChem BioAssay (NCATS).
Results filed as inconclusive are left out. The source made the active and inactive calls. Unless noted, the call rests on the fitted dose curve; in most records, active means well fitted curve in the direction sought with a large enough effect; inconclusive means small, poorly fitted or top-dose-only effect, or another doubt; inactive means no such curve, though single readings can be large; an effect the other way counts as inactive or inconclusive.

Columns and labels:
[1] = Cell Viability - NIH 3T3 (AID 541); settings: NIH 3T3 cell viability, qHTS; activity change, negative = cytotoxicity: at 92.2 µM (top of the series);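 further: cells exposed to compound for 40 hours; plate controls were DMSO alone for no effect and tamoxifen positive control for full effect; nearly all actives have a fitted effect of over 25% in size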
Summary of the method: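 AC50 values reflect concentration-dependent loss of intracellular ATP in NIH 3T3 cells after 40 hr treatment in complete culture medium, quantified by luciferase-based luminescence.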

[2] = Cellular Toxicity (caspase-3) Mesangial (AID 660);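 further: combined caspase 3 and 7 activity read by Caspase-Glo luminescence; cells exposed to compound for 16 h before the caspase read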
Summary of the method: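 Concentration-response qHTS: compound-induced rise in caspase 3/7 luminescence in human mesangial cells after 16 h, normalized to DMSO and 100 uM tamoxifen controls.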

[3] = Cell Viability - LYMP2-004 (AID 966);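 further: plate controls were DMSO only for no effect and tetraoctylammonium bromide control for full effect; nearly all actives have a fitted effect of over 65% in size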
Summary of the method: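 Acute toxicity is scored as a concentration-dependent drop in intracellular ATP, quantified by luciferase luminescence, in human lymphoblastoid cells exposed to compound for 24 hr. AC50 derives from Hill-equation modelling.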

[4] = Cell Viability - LYMP2-017 (AID 972);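 further: cells exposed to compound for 24 hours at 37 °C; on the % scale 0 is the no-effect control and ±100 the full control effect; nearly all actives have a fitted effect of over 55% in size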
Summary of the method: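 Steps: plate 2500 lymphoblastoid cells per well; incubate 5 hr at 37 C; add compound across a concentration series and incubate 24 hr at 37 C; add CellTiter-Glo and read luminescence after 30 min at room temperature; fit Hill curves for AC50.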

[5] = target: Estrogen receptor (Homo sapiens) (UniProt P03372); test: qHTS assay for small molecule antagonists of estrogen receptor alpha signaling (AID 588513; active means well fitted curve in the direction sought with a large enough effect in the signal ratio, with a control signal flat, not every such curve was filed as active; the % refers to the signal ratio; further: on the % scale 0 is the no-effect control and ±100 the full control effect)
Summary of the method: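 Fluorescence from CCF4 substrate after 2 h at room temperature gave reporter activity; cells had been exposed to compound and 0.5nM 17-beta-estradiol for 18 h at 37 C. Hill-equation fitting yielded IC50 and maximal response.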

[6] = target: Estrogen receptor (Homo sapiens) (UniProt P03372); test: qHTS assay for small molecule agonists of estrogen receptor alpha signaling (AID 588514; calls by dose curve;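 further: 0% = vehicle only and 100% = reference agonist; nearly all actives have a fitted effect of over 70% in size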)
Summary of the method: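 Reporter-gene assay. […] controls beta-lactamase in HEK 293 GripTite cells; after 18 hrs with compound, CCF4 substrate is added for 2 hrs and fluorescence is read.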

[7] = target: Peroxisome proliferator-activated receptor delta (Homo sapiens) (UniProt Q03181); test: qHTS assay for small molecule agonists of peroxisome proliferator-activated receptor delta signaling (AID 588534; calls by dose curve;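 further: 0% = DMSO basal wells and 100% = positive control agonist at 10 µM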)
Summary of the method: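 Reporter cells were plated and held 5 hrs at 37 C before compounds were added. After 18 hrs at 37 C, CCF4 dye was loaded for 2 hrs at RT and fluorescence measured.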

[8] = qHTS assay for small molecule antagonists of peroxisome proliferator-activated receptor delta signaling (AID 588535; active means well fitted inhibition curve with a large enough effect in the signal ratio, with a control signal flat, not every such curve was filed as active; the % refers to the signal ratio;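 on max response: cells co-treated with a PPAR-delta agonist as stimulator during compound exposure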); settings: HEK293T PPARd-UAS-bla, beta-lactamase FRET ratio, 18 h; 460 nm channel
Summary of the method: (§1)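 GeneBLAzer PPAR-delta-UAS-bla HEK293T cells in medium with 2% charcoal/dextran FBS were preincubated 5 hrs at 37 C, then given compounds, incubated 18 hrs at 37 C, and read by CCF4 beta-lactamase fluorescence; IC50 from Hill fits.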

[9] = target: Peroxisome proliferator-activated receptor delta (Homo sapiens) (UniProt Q03181); test: as above
Summary of the method: as §1

[10] = target: Peroxisome proliferator-activated receptor gamma (Homo sapiens) (UniProt P37231); test: qHTS assay for small molecule agonists of peroxisome proliferator-activated receptor gamma signaling (AID 588536; active means well fitted curve in the direction sought with a large enough effect in the signal ratio, with a control signal flat, not every such curve was filed as active; the % refers to the signal ratio;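 further: 0% = DMSO basal wells and 100% = rosiglitazone at 2 µM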)
Summary of the method: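 GeneBLAzer PPAR-gamma-UAS-bla HEK293 cells in 1% charcoal/dextran-treated FBS medium were treated 16 h at 37 C with compounds. Beta-lactamase activity was read by CCF4 ratio (460/530 nm). Response was normalized to 2 uM rosiglitazone (100%) and DMSO, then Hill-fitted for EC50 and efficacy.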

[11] = target: Vitamin D3 receptor (Homo sapiens) (UniProt P11473); test: qHTS assay for small molecule agonists of vitamin D receptor signaling (AID 588543; calls by dose curve;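 further: 0% = DMSO basal and 100% = reference agonist control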)
Summary of the method: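 Reporter cells (HEK293T, VDR-UAS-bla) were seeded in medium with 2% charcoal-stripped serum and incubated 5 h, then compounds in concentration series were added for 16 h at 37 °C. Stimulation was scaled between DMSO basal and 50 nM 1α,25-dihydroxyvitamin D3.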

[12] = target: Thyroid hormone receptor beta (Homo sapiens) (UniProt P10828); test: qHTS assay for small molecule antagonists of thyroid hormone receptor beta signaling (AID 588547; active means well fitted inhibition curve with a large enough effect in the signal ratio, with a control signal flat, not every such curve was filed as active; the % refers to the signal ratio;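 further: cells stimulated with 0.4 nM T3 agonist during compound exposure; on the % scale 0 is the no-effect control and ±100 the full control effect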); settings: TR-UAS-bla HEK293, beta-lactamase ratio, antagonist mode, 18 h
Summary of the method: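 TR-UAS-bla GripTite HEK293 cells in 2% charcoal/dextran FBS medium were preincubated 4 h at 37 C, given compound (0.59 nM to 92 uM) plus 0.4 nM T3 (final) for 18 h, then CCF4 for 2 h at RT; Hill fit gave IC50.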

[13] = qHTS assay for small molecule agonists of the antioxidant response element (ARE) signaling pathway (AID 651741; active means well fitted activation curve with a large enough effect in the signal ratio; the % refers to the signal ratio; further: % of control where 0% means no effect)
Summary of the method: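 ARE-bla HepG2 cells (beta-lactamase reporter under ARE control) were plated at 2,000 cells/well, preincubated 5 h at 37 C/5% CO2, then treated with DMSO-dissolved compounds for 16 h at 37 C; LiveBLAzer B/G FRET substrate added, fluorescence read after 2 h at room temperature.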

[14] = qHTS assay for small molecule antagonists of the retinoid-related orphan receptor gamma (ROR-gamma) signaling pathway - cell viability counter screen (AID 720652; active means well fitted curve in the direction sought with a large enough effect in the repeat runs; an effect the other way counts as inactive or inconclusive;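 further: CHO reporter cells with doxycycline-induced ROR-gamma expression; compound exposure lasted 16 hr before ATP read; on the % scale 0 is the no-effect control and ±100 the full control effect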)
Summary of the method: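 Cytotoxicity is quantified via intracellular ATP (CellTiter-Glo luminescence) in doxycycline-induced CHO ROR response element-luciferase reporter cells treated with compound for 16 hr at 37 C, 5% CO2.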

[15] = target: Peroxisome proliferator-activated receptor gamma (Homo sapiens) (UniProt P37231); test: qHTS assay for small molecule antagonists of peroxisome proliferator-activated receptor gamma signaling (AID 588537; active means well fitted inhibition curve with a large enough effect in the signal ratio, with a control signal flat, not every such curve was filed as active; the % refers to the signal ratio;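 further: reporter cells co-stimulated with 50 nM rosiglitazone agonist during compound treatment; % of control where 0% means no effect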)
Summary of the method: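 PPAR-gamma-UAS-bla HEK293 cells (3000/well, 1% charcoal/dextran-stripped FBS) were preincubated 6-6.5 h at 37 C, given titrated compounds, then stimulated with 50 nM rosiglitazone for 16 h. Beta-lactamase activity was read with CCF4 dye; IC50 came from Hill fits.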

[16] = target: Vitamin D3 receptor (Homo sapiens) (UniProt P11473); test: qHTS assay for small molecule antagonists of vitamin D receptor signaling (AID 588541; calls by dose curve;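 further: receptor activated by calcitriol during compound treatment; on the % scale 0 is the no-effect control and ±100 the full control effect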)
Summary of the method: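 VDR-UAS-bla HEK293T cells (2000/well, 2% charcoal-stripped FBS) were treated with titrated compounds plus 1-alpha,25-dihydroxyvitamin D3 (50 nM or 3 nM final) for 16 h at 37 C. CCF4 beta-lactamase fluorescence was read; Hill fits gave IC50.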

[17] = qHTS assay for small molecule agonists of the antioxidant response element (ARE) signaling pathway measured by Nrf2-dependant transcriptional activity (AID 720636; active means well fitted curve in the direction sought with a large enough effect in the repeat runs; an effect the other way counts as inactive or inconclusive;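 further: HepG2 cells with an ARE-driven luciferase reporter; % of control where 0% means no effect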)
Summary of the method: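 HepG2 ARE-luc reporter line, 1% dialyzed FBS; 6 hr attachment at 37 C, compound pinned in, 16 hr at 37 C/5% CO2; ONE-Glo, 30 min RT, luminescence read.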

[18] = target: Glucocorticoid receptor (Homo sapiens) (UniProt P04150); test: qHTS assay for small molecule agonists of glucocorticoid receptor signaling (AID 588532; active means well fitted curve in the direction sought with a large enough effect in the signal ratio, with a control signal flat; the % refers to the signal ratio;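 further: 100% = dexamethasone at 0.1 µM and 0% = DMSO only wells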); settings: HeLa MMTV-bla, beta-lactamase ratio, agonist, 18 h; stronger effect = higher value; percent of dexamethasone control, DMSO zero
Summary of the method: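 Stimulation of a glucocorticoid response element-driven beta-lactamase gene was measured in HeLa cells. Responses were scaled between DMSO basal and 0.1 uM dexamethasone, then fitted for half-maximal stimulation.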

[19] = target: Glucocorticoid receptor (Homo sapiens) (UniProt P04150); test: qHTS assay for small molecule antagonists of glucocorticoid receptor signaling (AID 588533; active means well fitted inhibition curve with a large enough effect in the signal ratio, with a control signal flat, not every such curve was filed as active; the % refers to the signal ratio)
Summary of the method: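 Antagonist-mode qHTS: compound titrations added to GRE-bla HeLa cells, then dexamethasone 2 nM final; 18 h, 37 C. CCF4 FRET fluorescence normalized to dexamethasone and DMSO; IC50 from Hill fit.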

[20] = qHTS assay for small molecule activators of the nuclear factor-kappa B (NF-kB) signaling pathway (AID 651749; active means well fitted activation curve with a large enough effect in the signal ratio; the % refers to the signal ratio; further: % of control where 0% means no effect); settings: NF-kB-bla ME-180 cells, beta-lactamase FRET ratio, 16 h; stronger effect = higher value
Summary of the method: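 ME-180 cells stably carrying a beta-lactamase reporter under an NF-kB response element were exposed to compound or DMSO vehicle for 16 hr at 37C, 5% CO2. Pathway activation was read by FRET, since reporter expression disrupts FRET.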

Peroxisome proliferator-activated receptor delta (Homo sapiens), sequence (Q03181 whole entry, looked up): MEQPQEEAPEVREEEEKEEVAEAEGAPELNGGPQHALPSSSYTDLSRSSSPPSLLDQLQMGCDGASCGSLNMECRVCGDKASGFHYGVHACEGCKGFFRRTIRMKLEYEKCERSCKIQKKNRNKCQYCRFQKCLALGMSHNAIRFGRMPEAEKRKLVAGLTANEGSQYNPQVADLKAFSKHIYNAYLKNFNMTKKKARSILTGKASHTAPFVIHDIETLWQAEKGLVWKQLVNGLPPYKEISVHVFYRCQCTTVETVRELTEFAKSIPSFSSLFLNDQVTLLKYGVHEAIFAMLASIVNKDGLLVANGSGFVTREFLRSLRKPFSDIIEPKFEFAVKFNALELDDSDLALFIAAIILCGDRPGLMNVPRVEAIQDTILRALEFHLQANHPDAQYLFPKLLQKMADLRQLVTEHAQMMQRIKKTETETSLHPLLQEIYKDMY
Thyroid hormone receptor beta (Homo sapiens), sequence (P10828 whole entry, looked up): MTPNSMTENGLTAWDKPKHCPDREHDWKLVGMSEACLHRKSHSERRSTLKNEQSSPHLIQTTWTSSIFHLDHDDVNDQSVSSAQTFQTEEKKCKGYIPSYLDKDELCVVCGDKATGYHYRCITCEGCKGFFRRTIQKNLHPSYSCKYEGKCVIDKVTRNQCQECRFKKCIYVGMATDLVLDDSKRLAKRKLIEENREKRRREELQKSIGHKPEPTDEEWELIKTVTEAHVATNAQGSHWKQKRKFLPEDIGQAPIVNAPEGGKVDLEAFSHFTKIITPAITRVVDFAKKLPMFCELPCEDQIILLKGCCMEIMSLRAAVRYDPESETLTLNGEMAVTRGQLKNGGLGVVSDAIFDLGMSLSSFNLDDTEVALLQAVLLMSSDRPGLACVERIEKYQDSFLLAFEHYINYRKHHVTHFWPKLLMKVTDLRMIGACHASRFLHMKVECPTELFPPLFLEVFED
Vitamin D3 receptor (Homo sapiens), sequence (P11473 whole entry, looked up): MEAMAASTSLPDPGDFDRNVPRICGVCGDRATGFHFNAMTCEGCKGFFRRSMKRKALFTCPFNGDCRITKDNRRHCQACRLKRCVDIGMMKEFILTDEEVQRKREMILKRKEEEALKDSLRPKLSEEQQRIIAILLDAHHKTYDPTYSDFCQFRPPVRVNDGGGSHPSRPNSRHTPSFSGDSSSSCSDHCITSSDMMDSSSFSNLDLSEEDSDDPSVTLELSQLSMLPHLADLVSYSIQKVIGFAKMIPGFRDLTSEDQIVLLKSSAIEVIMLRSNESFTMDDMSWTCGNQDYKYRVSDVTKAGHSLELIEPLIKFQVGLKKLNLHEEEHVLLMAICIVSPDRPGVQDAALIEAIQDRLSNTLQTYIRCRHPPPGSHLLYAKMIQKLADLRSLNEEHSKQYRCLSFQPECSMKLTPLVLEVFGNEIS
Estrogen receptor (Homo sapiens), sequence (P03372 whole entry, looked up): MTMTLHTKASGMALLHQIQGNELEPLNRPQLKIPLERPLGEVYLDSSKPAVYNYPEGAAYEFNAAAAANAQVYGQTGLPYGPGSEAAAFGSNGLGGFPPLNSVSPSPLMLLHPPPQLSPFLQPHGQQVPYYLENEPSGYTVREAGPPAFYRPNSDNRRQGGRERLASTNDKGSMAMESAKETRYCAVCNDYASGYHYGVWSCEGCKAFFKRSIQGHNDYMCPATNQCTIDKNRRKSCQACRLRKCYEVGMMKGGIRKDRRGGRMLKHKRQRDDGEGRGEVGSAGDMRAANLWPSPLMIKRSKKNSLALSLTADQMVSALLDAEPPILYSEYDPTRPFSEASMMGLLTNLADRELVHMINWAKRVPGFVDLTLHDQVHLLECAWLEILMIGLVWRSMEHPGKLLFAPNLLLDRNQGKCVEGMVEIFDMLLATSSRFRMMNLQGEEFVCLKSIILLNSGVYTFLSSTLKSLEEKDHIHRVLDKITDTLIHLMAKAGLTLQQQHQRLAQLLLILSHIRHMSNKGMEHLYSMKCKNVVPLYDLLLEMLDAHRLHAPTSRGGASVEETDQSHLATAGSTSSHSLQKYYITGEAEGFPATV
Peroxisome proliferator-activated receptor gamma (Homo sapiens), sequence (P37231 whole entry, looked up): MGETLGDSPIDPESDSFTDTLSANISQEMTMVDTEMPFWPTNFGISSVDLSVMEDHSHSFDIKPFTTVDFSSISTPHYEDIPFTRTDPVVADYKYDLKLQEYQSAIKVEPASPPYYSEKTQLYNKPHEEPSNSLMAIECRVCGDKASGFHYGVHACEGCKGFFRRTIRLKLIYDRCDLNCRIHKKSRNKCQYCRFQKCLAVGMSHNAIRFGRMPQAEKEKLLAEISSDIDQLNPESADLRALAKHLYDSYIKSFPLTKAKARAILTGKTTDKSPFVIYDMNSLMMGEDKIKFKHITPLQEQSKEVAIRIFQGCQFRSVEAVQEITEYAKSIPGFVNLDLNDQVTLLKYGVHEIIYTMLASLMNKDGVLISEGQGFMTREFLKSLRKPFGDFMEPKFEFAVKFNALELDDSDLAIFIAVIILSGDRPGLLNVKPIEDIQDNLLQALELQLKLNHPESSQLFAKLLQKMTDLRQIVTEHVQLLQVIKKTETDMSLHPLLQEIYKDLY
Glucocorticoid receptor (Homo sapiens), sequence (P04150 whole entry, looked up): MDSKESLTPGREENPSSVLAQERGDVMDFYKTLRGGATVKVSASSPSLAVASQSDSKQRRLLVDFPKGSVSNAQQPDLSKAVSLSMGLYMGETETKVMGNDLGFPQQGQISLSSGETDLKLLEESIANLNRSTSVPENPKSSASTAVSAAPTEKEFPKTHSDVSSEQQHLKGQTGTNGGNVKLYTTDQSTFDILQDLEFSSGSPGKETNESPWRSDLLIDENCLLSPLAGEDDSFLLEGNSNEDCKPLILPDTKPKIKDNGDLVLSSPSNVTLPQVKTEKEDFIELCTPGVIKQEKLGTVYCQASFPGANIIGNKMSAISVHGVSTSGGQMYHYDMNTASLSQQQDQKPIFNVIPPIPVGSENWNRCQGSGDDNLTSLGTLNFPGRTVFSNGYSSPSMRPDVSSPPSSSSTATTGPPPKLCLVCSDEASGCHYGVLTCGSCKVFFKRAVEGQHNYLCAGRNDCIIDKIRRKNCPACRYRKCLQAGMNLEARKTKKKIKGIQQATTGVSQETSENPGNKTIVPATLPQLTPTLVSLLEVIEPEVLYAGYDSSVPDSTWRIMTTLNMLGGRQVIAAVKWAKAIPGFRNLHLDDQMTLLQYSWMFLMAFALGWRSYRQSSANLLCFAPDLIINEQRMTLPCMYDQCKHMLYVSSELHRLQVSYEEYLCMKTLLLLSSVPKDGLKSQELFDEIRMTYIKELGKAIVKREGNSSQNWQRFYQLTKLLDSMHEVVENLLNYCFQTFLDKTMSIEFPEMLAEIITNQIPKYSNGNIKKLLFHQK

Nc1cccc(Cl)c1
inactive: Potency [1] | outcome [2] | Potency [3] | Potency [4] | Potency [5] | Potency [6] | outcome [7] | outcome [9] | outcome [10] | outcome [11] | activity change % (negative = inhibition) [12] 2.78% | Potency [13] | Potency [14]
30.4%: max response [8]

Nc1cccc2ccccc12
inactive: Potency [1] | outcome [2] | Potency [3] | Potency [5] | Potency [6] | outcome [7] | outcome [10] | activity change % (negative = inhibition) [12] 1.61%

O=C(Cl)c1ccccc1F
inactive: Potency [1] | outcome [2] | Potency [3] | Potency [4] | Potency [5] | outcome [7] | outcome [9] | outcome [10] | Potency [15] | outcome [16] | activity change % (negative = inhibition) [12] -5.22% | Potency [17] | Potency [14]
-9.33%: max response [8]

CCCCCCCCCCCOC(=O)c1ccccc1C(=O)OCCCCCCCCCCC
-38.8%: max response [8]
inactive: Potency [1] | Potency [3] | Potency [4] | Potency [5] | Potency [6] | activation [18] 3.4% | outcome [19] | outcome [7] | outcome [9] | outcome [10] | Potency [15] | outcome [16] | Potency [13] | activation [20] -0.4% | Potency [17] | Potency [14]

Cc1coc2c1CCC(C)C2 (centres undefined)
-2.44%: max response [8]
inactive: Potency [1] | outcome [2] | Potency [3] | Potency [4] | Potency [5] | Potency [6] | activation [18] 1.47% | outcome [19] | outcome [7] | outcome [9] | outcome [16] | outcome [11] | activity change % (negative = inhibition) [12] 22.1% | Potency [17] | Potency [14]

ClCCCCl
23.7%: max response [8]
inactive: Potency [1] | Potency [4] | activation [18] -8% | outcome [7] | outcome [9] | outcome [16] | outcome [11] | activity change % (negative = inhibition) [12] 17.8% | Potency [13] | activation [20] 0.207% | Potency [17]

C[N+](=O)[O-]
3.34%: max response [8]
inactive: Potency [1] | outcome [2] | Potency [3] | Potency [4] | Potency [5] | Potency [6] | activation [18] -0.802% | outcome [19] | outcome [7] | outcome [9] | outcome [10] | Potency [15] | outcome [11] | activity change % (negative = inhibition) [12] -5.27% | Potency [17] | Potency [14]

CC1CC(=O)O1 (centres undefined)
inactive: Potency [1] | outcome [2] | Potency [3] | Potency [4] | activation [18] 4.16% | outcome [19] | outcome [7] | outcome [9] | outcome [10] | Potency [15] | outcome [16] | outcome [11] | Potency [14]
2.28%: max response [8]

CC(C)OC(=O)Cc1ccccc1
inactive: Potency [1] | outcome [2] | Potency [3] | Potency [4] | Potency [6] | activation [18] 0.809% | outcome [19] | outcome [10] | outcome [16] | activity change % (negative = inhibition) [12] -4.91% | Potency [13] | Potency [14]
